Structures are written as SMILES. In all, about 340,000 compounds went through this assay and about 6,900 (2%) were called active. Cut-off read from the data, not from the text of the source: active = inhibition above about 30%; inactive = below that, where a call was filed. This excerpt belongs to a sample that is enriched for actives.

What is called inhibition is the change of the read-out against control, counted positive when it falls.

D(2) dopamine receptor (Homo sapiens), sequence (P14416 whole entry, looked up): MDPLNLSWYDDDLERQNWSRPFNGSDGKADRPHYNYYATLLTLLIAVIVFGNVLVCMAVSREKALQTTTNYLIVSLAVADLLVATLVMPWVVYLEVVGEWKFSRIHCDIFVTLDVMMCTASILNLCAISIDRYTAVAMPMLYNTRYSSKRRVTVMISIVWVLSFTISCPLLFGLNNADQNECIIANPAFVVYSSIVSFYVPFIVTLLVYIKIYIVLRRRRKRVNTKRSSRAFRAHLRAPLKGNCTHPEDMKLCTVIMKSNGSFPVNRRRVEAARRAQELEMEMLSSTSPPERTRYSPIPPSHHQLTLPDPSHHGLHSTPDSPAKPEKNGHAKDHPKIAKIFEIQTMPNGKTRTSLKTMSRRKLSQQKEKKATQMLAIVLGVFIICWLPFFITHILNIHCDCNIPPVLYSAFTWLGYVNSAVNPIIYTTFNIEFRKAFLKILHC

The assay addresses D(2) dopamine receptor (Homo sapiens) (UniProt P14416). As to the kind of experiment: HTS Assay for Allosteric Antagonists of the Human D2 Dopamine Receptor: Primary Screen for Antagonists. Note: 0% is about no effect. As to conditions: HEK293 TREx D2 cells, calcium flux, dopamine EC80; at 10 µM; stronger effect = higher value. In a few lines:
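Calcium mobilization kinetics were recorded at 1 s intervals in tetracycline-induced HEK293 T-REx D2 cells, first for 180 s after compound addition and then 180 s after EC80 dopamine.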
(In general: A change in cytosolic calcium serves as a functional read-out for many receptors and channels.)
Take `COc1cccc(C(=O)NNC(=O)c2cccc(F)c2)c1`: the inhibition was 0.993% (inactive).

Consider `CC1CCN(c2nc3c(c(=O)[nH]c(=O)n3C)n2CCCc2ccccc2)CC1`, for which the inhibition was -0.868% (inactive).

Turning to `CCOC(=O)Nc1ccc(S(=O)(=O)N(C)C(C)C)cc1`, the inhibition was 2.07% (inactive).

Turning to `O=C(CN1CCN(c2ccc(Cl)cc2)CC1)c1ccccc1`, the inhibition was 22.1% (inactive).

As to `CCN(C(=O)COC(=O)Cc1c(F)cccc1Cl)c1c(N)n(Cc2ccccc2)c(=O)[nH]c1=O`, the inhibition is 4.82% (inactive).

Take `Fc1cccc(Cl)c1CSc1ccc(-c2ccco2)nn1`: the inhibition was -10.9% (inactive).

Turning to `O=C(c1ccncc1)N1CCN(S(=O)(=O)c2cccc([N+](=O)[O-])c2)CC1`, the inhibition was 4.87% (inactive).

Take `Cn1c(SCC(=O)Nc2ccc(Br)cc2F)nnc1-c1ccco1`: the inhibition was 31% (active).

`O=C(CCc1nc2sc3c(c2c(=O)[nH]1)CCCC3)NCC(=O)Nc1ccccc1Br`: the inhibition is 11% (inactive).

Consider `COc1ccc(C(=O)OCC(=O)NCCCc2ccccc2)cc1OC`, for which the inhibition was 7.85% (inactive).

Turning to `CC(C)(C)OC(=O)NCCCCCNC(=O)c1nc[nH]c1C(=O)NCc1ccccc1`, the inhibition was 7.02% (inactive).

With `COc1ccc(C2CC(=O)NC(=O)C2)cc1`, the inhibition was -28.9% (inactive).

In the case of `O=C(c1ccc(Cl)cc1)c1cnc(Nc2ccccc2)s1`, the inhibition was -15.9% (inactive).

In the case of `COc1ccc(Cl)cc1NC(=O)CN(C)CC(=O)Nc1ccc2c(c1)OCO2`, the inhibition was -18.1% (inactive).

With `CCC(=O)Nc1ccc2c(c1)nc(CCN1CCN(c3ccccn3)CC1)n2C`, the inhibition is 57% (active).

`CCC(C(=O)N1CCN(S(=O)(=O)c2sc(C(=O)O)c(C)c2C(=O)O)CC1)c1ccccc1` (configuration not stated): the inhibition is 14.8% (inactive).

In the case of `CCOc1ccc(C(=O)NCC(=O)N2CCN(c3ccc(C(F)(F)F)cn3)CC2)cc1`, the inhibition is -6.45% (inactive).

As to `COc1ccccc1CNS(=O)(=O)c1cc2c3c(c1)CCC(=O)N3CCC2`, the inhibition is -11.8% (inactive).

Take `Cc1ccc(CN2CC(C(=O)N3CCN(S(=O)(=O)c4ccccc4)CC3)CC2=O)cc1` (configuration not stated): the inhibition was -4.27% (inactive).

In the case of `CCN(CC(=O)NCc1cccs1)C(=O)/C=C/c1ccc(C)cc1`, the inhibition is 0.23% (inactive).

In the case of `CN1C(C(=O)NCc2ccco2)CC2Cn3c(nc4ccccc43)C21` (configuration not stated), the inhibition is 12.7% (inactive).

As to `CC(C)c1ccc(/C=C/C(=O)NCCCN2CCOCC2)cc1`, the inhibition is -4.54% (inactive).

As for `CCCCn1c(N)c(N(CCOC)C(=O)c2cccc(OCc3ccccc3)c2)c(=O)[nH]c1=O`, the inhibition was -3.21% (inactive).

Turning to `CCOC(=O)N1CCC(Nc2c(NCCN3CCN(c4cccc(Cl)c4)CC3)c(=O)c2=O)CC1`, the inhibition is -2.93% (inactive).

`Cc1ccc(S(=O)(=O)NCCC(=O)NNC(=O)C2COc3ccccc3O2)cc1` (configuration not stated): the inhibition was -0.636% (inactive).

For the molecule `CCCCN(C(=O)C(CCSC)N1C(=O)c2ccccc2C1=O)c1c(N)n(CCC)c(=O)[nH]c1=O` (configuration not stated), the inhibition is -4.67% (inactive).

With `Cc1ccc(-c2nn(-c3ccccc3)cc2/C=N/NC(=O)c2ccc3c(c2)OCO3)cc1`, the inhibition is 31.8% (active).

For the molecule `CCN(CC(=O)Nc1ccccc1C(F)(F)F)C(=O)CSCc1c(C)noc1C`, the inhibition is 1.97% (inactive).

On to `CC(=O)Nc1ccc(S(=O)(=O)N(CCc2ccccc2)CC(=O)N/N=C/c2ccc(C(=O)O)cc2)cc1`, for which the inhibition was 10.8% (inactive).

Turning to `CCOc1ccc(C(=O)CCC(=O)Nc2ccncc2)cc1`, the inhibition is -7.41% (inactive).

`COc1cccc(N2CC(C(=O)Nc3c(C)cccc3C)CC2=O)c1` (configuration not stated): the inhibition was -21.9% (inactive).

In the case of `Cc1ccc(C)c(C(=O)COC(=O)Cn2[nH]c(=O)c3ccccc3c2=O)c1`, the inhibition was -1.59% (inactive).

In the case of `COc1ccc(Cl)cc1NC(=O)COc1ccc2c(c1)OCO2`, the inhibition was 7.9% (inactive).

On to `Cc1ccc(NC(=S)N(CCN(C)C)Cc2cccs2)cc1C`, for which the inhibition is 12.4% (inactive).

For the molecule `COc1ccc(-c2nc(N)ncc2-c2ccc(Cl)cc2)c(O)c1`, the inhibition was -27.1% (inactive).

For the molecule `O=C(c1ccc(=O)[nH]c1)N(Cc1ccco1)C1(C(=O)NC2CCCCC2)CCCCC1`, the inhibition is 37.6% (active).

For `CCC(C)[C@H]1COCCS(=O)(=O)N1Cc1ccc(C)cc1` (some centres not stated), the inhibition is 36.6% (active).

Regarding `COc1ccc(CNC(=O)COc2ccccc2C(=O)c2cnn(-c3ccccc3)c2)cc1OC`, the inhibition was 7.52% (inactive).

In the case of `CCN(CCCCOC(=O)c1ccc(OC)c(OC)c1)C(C)Cc1ccc(OC)cc1` (configuration not stated), the inhibition is 43.6% (active).

In the case of `COc1ccc(OCC(=O)NNC(=O)c2cccc(C)c2)cc1`, the inhibition is 1.66% (inactive).

On to `CC(C)N(Cc1nnc(-c2ccccc2Br)o1)C(=O)c1cc(Cl)nc2ccccc12`, for which the inhibition is -0.847% (inactive).

For the molecule `OC(COc1ccc(Br)cc1)CN1CCCC1` (configuration not stated), the inhibition is 15.6% (inactive).

On to `N=C1C(c2nc3ccccc3s2)=C(O)CN1NC(=O)c1ccc([N+](=O)[O-])cc1`, for which the inhibition was 42.3% (active).

Regarding `CCc1noc(C)c1C(=O)Oc1ccc(N(C)S(=O)(=O)c2ccc(C)c(C)c2)cc1`, the inhibition was -5.58% (inactive).

Regarding `O=C(CN1CCCCC1)Nc1ccccc1C(=O)NC1CC1`, the inhibition was 7.71% (inactive).

`Cc1cc(C)cc(C(=O)N2CCN=C2SCc2ccc([N+](=O)[O-])cc2)c1`: the inhibition was -7.25% (inactive).

For the molecule `COc1ccccc1CNC(=O)CCCNS(=O)(=O)c1cccc2nsnc12`, the inhibition was 42.4% (active).

On to `COCCN1C(=O)c2oc3c(C)cc(C)cc3c(=O)c2C1c1cccc(O)c1` (configuration not stated), for which the inhibition is 8.13% (inactive).

For `Cc1ccc(NC(=O)NC(=O)c2ccccc2)cc1F`, the inhibition is -2% (inactive).

Turning to `CCOc1ncccc1C(=O)OCC(=O)Nc1cccc(S(=O)(=O)N2CCCCCC2)c1`, the inhibition is -2.34% (inactive).

For `CC(=O)C[C@@H](O)CC(=O)[C@H]1OC(=O)CCCCCCc2ccccc21`, the inhibition is 3.89% (inactive).

Take `COc1ccc(C(CNC(=O)c2cccc(S(=O)(=O)Nc3ccccc3Cl)c2)N2CCOCC2)cc1` (configuration not stated): the inhibition was -9.15% (inactive).

`COc1ccc(-c2cc(C(=O)NCCCN3CCCC3=O)c3ccccc3n2)cc1OC`: the inhibition was 13.7% (inactive).

`CN(CC(=O)Nc1ccc(F)c(F)c1F)C(=O)C1CC(=O)N(C2CCCC2)C1` (configuration not stated): the inhibition is -11.5% (inactive).

As for `Cc1ccc2[nH]c(=O)c(CN3CCCCC3)c(-c3ccccc3)c2c1`, the inhibition is -4.98% (inactive).

In the case of `O=S(=O)(c1ccc(SCc2ccc(Br)cc2)nc1)N1CCOCC1`, the inhibition is -7.49% (inactive).

Take `Cc1ccc(NC(=O)C(C)Sc2nnc(C3CC3)n2C2CC2)cc1S(=O)(=O)N1CCOCC1` (configuration not stated): the inhibition is 10% (inactive).

On to `COc1ccc(/C=C/CN2CCCC(C(=O)c3cc(F)ccc3F)C2)cc1` (configuration not stated), for which the inhibition was 34.2% (active).

Turning to `O=C(OCc1nnc(-c2ccccc2)o1)c1cc(=O)[nH]c2ccccc12`, the inhibition was 6.34% (inactive).

For `CN(CCOc1ccccc1)C(=O)c1cc(-c2ccco2)nc2ccccc12`, the inhibition was 3.66% (inactive).

Consider `Cc1ccc(OCCC(=O)Nc2ccc(S(=O)(=O)Nc3nccs3)cc2)cc1`, for which the inhibition was 23.7% (inactive).

As to `Cc1ccc(NC(=O)Nc2cccc(C(F)(F)F)c2)nc1`, the inhibition was -7.91% (inactive).

For `CN(CC(=O)Nc1ccc(S(=O)(=O)N2CCCC2)cc1)Cc1ccc(Cl)c(Cl)c1`, the inhibition is -19.3% (inactive).

For `Fc1ccc(CNCc2ccc(Br)cc2)cc1`, the inhibition is 48.7% (active).

With `O=C(Nc1cccc(NC(=O)c2ccccc2[N+](=O)[O-])c1)c1ccccc1Cl`, the inhibition is 3.86% (inactive).

As for `CCOC(=O)c1ccc(NC(=O)C2CC(=O)Nc3nc4ccccc4n32)cc1` (configuration not stated), the inhibition is -12.3% (inactive).

For the molecule `O=C(N/N=C/c1c[nH]c2ccccc12)c1cc2ccccc2o1`, the inhibition was -9.07% (inactive).

As for `CCOC(=O)C1=C(COC(=O)[C@H](C)NS(=O)(=O)c2ccccc2F)NC(=O)NC1C` (some centres not stated), the inhibition was 11% (inactive).

On to `CSCC(=O)N1CCCC(C(=O)c2cc(F)ccc2F)C1` (configuration not stated), for which the inhibition was -7.86% (inactive).

For the molecule `O=C(Nc1ccc(F)cc1)N1CCN(c2ccc(F)cc2)CC1`, the inhibition was -1.72% (inactive).

`Cc1c(C)c2c(OCC(=O)N[C@@H](C(=O)O)c3ccccc3)cc3c(c2oc1=O)CCC(C)(C)O3`: the inhibition is 30.5% (active).

For the molecule `Cc1c(CN2CCC(C)CC2)c(=O)n(-c2ccccc2)n1C`, the inhibition is -7.69% (inactive).

Turning to `C=CCN1C(=O)c2ccc(C(=O)N3CCC(C(=O)OCC)CC3)cc2C1=O`, the inhibition is 2.03% (inactive).

Regarding `CC(C)n1ncc2c(C(=O)NCc3ccccc3CN(C)C)cc(C3CC3)nc21`, the inhibition was 79.9% (active).

Turning to `Cc1ccnc(NS(=O)(=O)c2ccc(NC(=O)c3ccc(S(=O)(=O)N4CCOCC4)cc3)cc2)n1`, the inhibition was -5.53% (inactive).

As to `O=C(c1ccccc1)c1ccc(OCC(O)CN2CCCC2)cc1` (configuration not stated), the inhibition is 71.8% (active).

With `CCn1c(C)nc2c1C(=O)c1ccccc1C2=O`, the inhibition was 34.8% (active).

For the molecule `OCCNCCCCOc1ccccc1F`, the inhibition is 4.36% (inactive).

As to `Cc1cc(C(=O)NC2CC(C)(C)Cc3c2cnn3-c2ccccc2)n[nH]1` (configuration not stated), the inhibition was -16% (inactive).

As for `COc1ccc(CN2CC(C(=O)NCCN3CCN(c4ccccc4F)CC3)CC2=O)cc1` (configuration not stated), the inhibition was 78.4% (active).

With `O=C(c1ccc(Br)o1)N1CCN(CCOc2ccccc2)CC1`, the inhibition was 86.3% (active).

Regarding `Cc1noc(C)c1S(=O)(=O)N(CC(=O)NCc1ccc(Cl)cc1)c1ccc2c(c1)OCO2`, the inhibition was 1.26% (inactive).

For `CCCC(=O)OCC(=O)Nc1cc(Cl)ccc1[N+](=O)[O-]`, the inhibition was -3.56% (inactive).

Consider `O=C(Nc1ccccc1)N1CCN(Cc2ccccc2)CC1`, for which the inhibition was 13.1% (inactive).

With `Cc1oc(-c2ccccc2F)nc1CS(=O)(=O)CC(=O)NCCCN(C)C1CCCCC1`, the inhibition is 45.2% (active).

With `COc1cccc(C2=CC(=O)C[C@H](c3ccc(OC)c(OC)c3)C2)c1`, the inhibition was 9.37% (inactive).

Consider `CN1C(=O)/C(=C\c2ccc(-c3ccccc3)o2)SC1=S`, for which the inhibition is 16.2% (inactive).

On to `O=C(CCc1nc(-c2ccccc2)no1)Nc1cccc(C(=O)NC2CC2)c1`, for which the inhibition was -8.46% (inactive).

Take `COc1c(O)ccc2c1CN1CCc3cc4c(cc3C1C2)OCO4` (configuration not stated): the inhibition was 74.1% (active).

For the molecule `CC(=O)Nc1cccc(/C(C)=N/NC(=O)c2c(-c3ccccc3Cl)noc2C)c1`, the inhibition was -13% (inactive).

In the case of `Cc1ccc(OCC(=O)N2CCN(S(=O)(=O)c3ccc(Cl)s3)CC2)cc1C`, the inhibition is -12% (inactive).

As for `CC1CCCN(C(=O)c2cc(-c3ccco3)nc3ccccc23)C1` (configuration not stated), the inhibition was -3.9% (inactive).

Source of the values: PubChem BioAssay AID485344 (National Center for Advancing Translational Sciences (NCATS), 2010).
